Compound activity deposited in PubChem by The Scripps Research Institute Molecular Screening Center.
hcDAF12 agonist: activators of H. contortus DAF-12 nuclear receptor; HEK293 hcDAF-12 lit1-tk-luc reporter, luminescence; 0% DMSO, 100% Δ7-dafachronic acid; activation, % at 6.8 µM; actives 1.4% (n = 370,000); AID 652067;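 active = activation above the mean of all tested compounds plus 3 SD, cut at about 5.5% in these data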;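 note: 100% = response to 3 µM Δ7-dafachronic acid high control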
DAX1 inh-1: blocks DAX1 repression of SF-1 activated StAR promoter. HEK293T StAR-luciferase reporter, SF-1/DAX-1 repression relief. inhibition, % at 6.8 µM. actives 1.1% (n = 370,000);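 active = inhibition above the mean over all tested compounds plus 3 SD, cut at about 3.6% in these data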;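 note: 0% = DAX-1 cells with DMSO and 100% = cells lacking DAX-1 with DMSO; higher inhibition means more luminescence from relief of DAX-1 repression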
ssDAF12 agonist: S. stercoralis DAF-12 activation, primary screen. HEK293 ssDAF-12/GRIP1 lit1-tk-luc reporter, luminescence; % of 3 µM dafachronic acid response. activation, % at 6.8 µM. actives 1% (n = 370,000). AID 652126;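 active = activation above the mean over all tested compounds plus 3 SD, cut at about 0.9% in these data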;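 note: 0% = DMSO-only wells and 100% = 3 µM delta7-dafachronic acid wells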
DAX1 inh-2: inhibitors of human orphan nuclear receptor DAX1 (NR0B1) | inhibition, % at 6.75 µM | actives 0.99% (n = 340,000) | HEK293 Gal4-DAX1 luciferase reporter, luminescence | P51843;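 active = inhibition above the mean over all tested compounds plus 3 SD, cut at about 4.2% in these data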;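 note: 0% = DAX1-transfected cells with DMSO and 100% = empty-vector control cells with DMSO; inhibition shows as a rise in luminescence from relieved DAX1 repression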
Target sequence (P51843 207-470 limits assumed): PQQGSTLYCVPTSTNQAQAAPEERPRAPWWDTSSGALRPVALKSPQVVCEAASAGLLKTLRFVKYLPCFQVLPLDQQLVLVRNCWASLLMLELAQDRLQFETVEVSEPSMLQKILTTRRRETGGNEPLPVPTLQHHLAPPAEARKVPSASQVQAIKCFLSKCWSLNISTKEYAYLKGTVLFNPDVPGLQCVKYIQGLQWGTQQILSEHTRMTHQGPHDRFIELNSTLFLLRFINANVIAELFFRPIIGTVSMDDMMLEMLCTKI
hgDAF-12 ag: agonists of H. glycines DAF-12 nuclear receptor; activation, % at 6.8 µM; actives 1.8% (n = 370,000); HEK293 GAL4-hgDAF12 UAS-luciferase reporter, agonist luminescence; normalized to butyrate control;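 active = activation above a cutoff set at the mean of all screened compounds plus 3 SD, cut at about 10% in these data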;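 note: 0% = DMSO wells and 100% = sodium butyrate wells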
hgDAF12 ag: confirmation of H. glycines DAF-12 agonists; shares compounds with hgDAF-12 ag; HEK293 GAL4-hgDAF12 luciferase reporter, agonist mode; percent of butyrate response; activation, % at 6.8 µM; actives 80% (n = 3,300); AID 743050;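 active = mean activation over triplicate wells above the hit cutoff derived from the earlier primary screen, cut at about 11% in these data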;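 note: 0% = DMSO low control and 100% = 2 mM sodium butyrate high control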
LXR ag 2: activates human LXR-beta, counter-screen for DAF-12 agonists; shares compounds with hgDAF-12 ag; HEK293 Gal4-LXR luciferase reporter, 24 h; activation, % at 6.8 µM; 3,300 tested, under 10 active;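 active = mean activation of the triplicate above a set limit carried over from the primary screen, none filed active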
Starred values were filed as active, the others as inactive. An excerpt weighted towards active compounds, which were near 4.1% of everything screened.

What do the screens show for `CC(=O)N1CCC(=NNc2nc3ccccc3[nH]2)CC1`?
hcDAF12 agonist: 4; DAX1 inh-1: 1; ssDAF12 agonist: 1; hgDAF-12 ag: 16*; hgDAF12 ag: 6; LXR ag 2: 0

How did C[C@@H]1CN(C(=O)OC(C)(C)C)CCN1c1ccc(N2CCS(=O)(=O)CC2)c(C#N)c1 do in these assays?
hcDAF12 agonist: -1; DAX1 inh-1: -1; ssDAF12 agonist: -2; hgDAF-12 ag: -1

What do the screens show for `CCCNC(=O)c1cccc(COc2ccccc2OC)c1`?
hcDAF12 agonist: 1; DAX1 inh-1: 2; ssDAF12 agonist: 0; DAX1 inh-2: -2; hgDAF-12 ag: 17*; hgDAF12 ag: 14*; LXR ag 2: 1

Results for O=C(COc1ccc(Br)cc1Br)NC(=S)N1CCCc2ccccc21 ?
DAX1 inh-2: 0

What do the screens show for `CN(c1ccc(C(=O)Nc2ccc3c(c2)OCCO3)cc1)S(C)(=O)=O`?
hcDAF12 agonist: 4; DAX1 inh-1: 2; ssDAF12 agonist: -1; DAX1 inh-2: 1; hgDAF-12 ag: 6

Results for O=C(Nc1ccc2c(c1)OCO2)c1n[nH]c(=O)c2ccccc12 ?
hcDAF12 agonist: 2; DAX1 inh-1: 3; ssDAF12 agonist: -1; DAX1 inh-2: 2; hgDAF-12 ag: 18*; hgDAF12 ag: 9; LXR ag 2: 1

What do the screens show for `Cc1ccc(C2=N/C(=C\N(C)C)C(=O)O2)cc1`?
hcDAF12 agonist: 0; DAX1 inh-1: 0; ssDAF12 agonist: -1; DAX1 inh-2: 1; hgDAF-12 ag: 15*; hgDAF12 ag: 10; LXR ag 2: 0

How did Cc1cc(C)c(O)c(C(=O)CC2CC(=O)NC(=O)C2)c1 do in these assays?
hcDAF12 agonist: -2; DAX1 inh-1: -5; ssDAF12 agonist: -2; hgDAF-12 ag: -9

What do the screens show for `COc1c(Cl)cnn(-c2cccc(C)c2)c1=O`?
hcDAF12 agonist: -1; DAX1 inh-1: 0; ssDAF12 agonist: -1; DAX1 inh-2: 1; hgDAF-12 ag: 0

Results for CCCCCCCCN1C(=O)[C@@H](CC(=O)NCCCOCCCC)C[C@@]2(C(=O)OC)C1=C[C@H](C1CCCC1)O[C@@H]2C ?
hcDAF12 agonist: -1; DAX1 inh-1: -1; ssDAF12 agonist: -1; hgDAF-12 ag: 0

What do the screens show for `O=C(C=Cc1ccc2c(c1)OCO2)c1ccccc1`?
hcDAF12 agonist: 3; DAX1 inh-1: 0; ssDAF12 agonist: 0; DAX1 inh-2: 1; hgDAF-12 ag: 13*; hgDAF12 ag: 11*; LXR ag 2: 0

What do the screens show for `CC(C)CC(=O)Nc1ccc2nn(-c3ccccc3)nc2c1`?
hcDAF12 agonist: 4; DAX1 inh-1: 3; ssDAF12 agonist: 0; DAX1 inh-2: 3; hgDAF-12 ag: 14*; hgDAF12 ag: 16*; LXR ag 2: 1

What do the screens show for `Cc1c(NC(=O)C2CCCN(S(=O)(=O)c3ccc(F)cc3)C2)c(=O)n(-c2ccccc2)n1C` (configuration not stated)?
hcDAF12 agonist: -1; DAX1 inh-1: 0; ssDAF12 agonist: -1; hgDAF-12 ag: 4

Results for Cn1cccc1C(=O)N/N=C/c1c(Cl)cccc1Cl ?
hcDAF12 agonist: 5.9*; DAX1 inh-1: 2; ssDAF12 agonist: 1; DAX1 inh-2: 3; hgDAF-12 ag: 13*; hgDAF12 ag: 12*; LXR ag 2: 0

What do the screens show for `O=[N+]([O-])c1ccc2oc(/C=C/c3ccc(O)cc3)nc2c1`?
hcDAF12 agonist: 2; DAX1 inh-1: 2; ssDAF12 agonist: 0; DAX1 inh-2: 2; hgDAF-12 ag: 6

Results for O=C(Nc1ncccn1)c1cccc(Cl)c1 ?
hcDAF12 agonist: 5; DAX1 inh-1: 0; ssDAF12 agonist: 1; hgDAF-12 ag: -1

How did COc1ccc(-c2cc(=O)c3cc(O)ccc3o2)cc1 do in these assays?
hcDAF12 agonist: 5; DAX1 inh-1: 3; ssDAF12 agonist: 1; DAX1 inh-2: 5.2*; hgDAF-12 ag: 24*; hgDAF12 ag: 17*; LXR ag 2: 1

What do the screens show for `COC(=O)C[C@H]1CC[C@@H](NC(=O)C2CC2)[C@@H](CO)O1`?
hcDAF12 agonist: -2; DAX1 inh-1: -1; ssDAF12 agonist: -1; hgDAF-12 ag: -1

How did C[C@@H]1COc2cccc(N3CCSCC3)c2S(=O)(=O)N1C do in these assays?
hcDAF12 agonist: 1; DAX1 inh-1: -1; ssDAF12 agonist: 0; hgDAF-12 ag: 0

What do the screens show for `CCc1nc2cc3sc(CC)nc3cc2s1`?
hcDAF12 agonist: 2; DAX1 inh-1: 2; ssDAF12 agonist: 0; DAX1 inh-2: 0; hgDAF-12 ag: 16*; hgDAF12 ag: 13*; LXR ag 2: 1

Results for CCOC(=O)[C@]12CCCCC/C=C\1N(CCc1ccc(Cl)cc1)C(=O)[C@H]2CC(=O)NCc1ccccc1 ?
hcDAF12 agonist: -3; DAX1 inh-1: 1; ssDAF12 agonist: -1; hgDAF-12 ag: 2

Results for Cc1ccc(C)n1-c1nccc(-c2cccs2)n1 ?
hcDAF12 agonist: 5; DAX1 inh-1: 0; ssDAF12 agonist: 0; DAX1 inh-2: 2; hgDAF-12 ag: 1

What do the screens show for `O=C1NC(=S)NC1=Cc1ccc(Cl)cc1Cl`?
hcDAF12 agonist: -1; DAX1 inh-1: -1; ssDAF12 agonist: -1; DAX1 inh-2: 1; hgDAF-12 ag: 0

What do the screens show for `O=C(NCCc1ccccc1)c1ccccc1C(=O)NCCc1ccccc1`?
hcDAF12 agonist: 1; DAX1 inh-1: 1; ssDAF12 agonist: -1; hgDAF-12 ag: 2

How did Cc1cnc(NC(=O)c2cncc(Br)c2)s1 do in these assays?
hcDAF12 agonist: 2; DAX1 inh-1: 2; ssDAF12 agonist: 0; DAX1 inh-2: 3; hgDAF-12 ag: 19*; hgDAF12 ag: 16*; LXR ag 2: 1

What do the screens show for `CCOc1ccc(S(=O)(=O)Nc2cc(S(=O)(=O)N3CCOCC3)ccc2OC)cc1`?
hcDAF12 agonist: 0; DAX1 inh-1: -1; ssDAF12 agonist: -1; DAX1 inh-2: 0; hgDAF-12 ag: -2
